Reference: PubChem BioAssay AID743446 (Broad Institute, 2014)
Results with a measured potency or affinity are listed apart. A number with no mark means an inactive call. How the calls were made is not given here.

Experiment: HEK293 cell cytotoxicity, dose response, cytotoxicity control, plate reader, cherry-picked samples (AID 743446)
Conditions: active compounds read low; at 26 µM unless noted

Row | Structure (SMILES) | max activity
1 | CNC(=O)Oc1cccc(-c2cn3cc(Cl)ccc3n2)c1 | 27.7% [at 0.38 µM]
2 | COC(=O)c1ccc(NC(=O)CSc2nc3ccc(N4C(=O)C5C6C=CC(C6)C5C4=O)cc3s2)cc1 (stereo not given) | -25.2%
3 | O=C(O)c1nn(Cc2ccc(Cl)cc2Cl)c2ccccc12 | 19.3% [at 0.38 µM]
4 | O=Cc1cn(Cc2cccc([N+](=O)[O-])c2)c2ccccc12 | -15.2% [at 12 µM]
5 | CC(C)(C)n1cc(C(=O)c2ccc3ccccc3c2O)cn1 | -8.13%
